# Assays:
# Assay in all cases: PBM binding z-score (relative to random genomic background probes); higher = stronger binding; sequences stand for … in GC…GCGATTGACAGCGTAGAATGAAGG
# [1] = test system: FXR:RXRa (NR concentration 270 nM, RXRa partner concentration 90 nM)
# In short: (§1)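 Scanned fluorescence from custom Agilent 4×180K protein-binding microarrays was regression-normalized. Binding z-scores use random background probes as reference. Ligand-free nuclear receptor dimers were incubated on the arrays for 1 h and detected with antibodies against each partner (one per run).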
# [2] = test system: LXRa:RXRa (NR concentration 270 nM, RXRa partner concentration 90 nM)
# In short: as §1
# [3] = test system: LXRa homodimer (NR concentration 270 nM)
# In short: as §1
# [4] = test system: LXRb:RXRa (NR concentration 270 nM, RXRa partner concentration 90 nM)
# In short: as §1
# [5] = test system: LXRb homodimer (NR concentration 270 nM)
# In short: as §1
# [6] = test system: PPARa:RXRa (NR concentration 270 nM, RXRa partner concentration 90 nM)
# In short: as §1
# [7] = test system: PPARg:RXRa (NR concentration 180 nM, RXRa partner concentration 90 nM)
# In short: as §1
# [8] = test system: PPARg:RXRa 270nM:90nM, anti-RXR (NR concentration 270 nM, RXRa partner concentration 90 nM)
# In short: as §1
# [9] = test system: PPARg:RXRa 30nM:10nM, anti-RXR (NR concentration 30 nM, RXRa partner concentration 10 nM)
# In short: as §1
# [10] = test system: PPARg:RXRa 90nM:30nM, anti-RXR (NR concentration 90 nM, RXRa partner concentration 30 nM)
# In short: as §1
# [11] = test system: PPARg:RXRa DBDmut IVT, anti-RXR (DBD mutation: RXRa K156A/R161A, NR concentration 270 nM, RXRa partner concentration 90 nM)
# In short: as §1
# [12] = test system: PPARg:RXRa IVT, anti-PPARg (NR concentration 270 nM, RXRa partner concentration 90 nM)
# In short: as §1
# [13] = test system: PPARg DBDmut:RXRa IVT, anti-PPARg (DBD mutation: PPARg1 K132A/R137A, NR concentration 270 nM, RXRa partner concentration 90 nM)
# In short: as §1
# [14] = test system: PPARg DBDmut IVT, anti-PPARg (DBD mutation: PPARg1 K132A/R137A, NR concentration 270 nM)
# In short: as §1
# [15] = test system: PPARg homodimer (NR concentration 180 nM)
# In short: as §1
# [16] = test system: PXR:RXRa (NR concentration 270 nM, RXRa partner concentration 90 nM)
# In short: as §1
# [17] = test system: PXR homodimer (NR concentration 270 nM)
# In short: as §1
# [18] = test system: RARa:RXR (NR concentration 270 nM, RXRa partner concentration 90 nM)
# In short: as §1
# [19] = test system: RARa homodimer (NR concentration 270 nM)
# In short: as §1
# [20] = test system: RARb:RXRa (NR concentration 270 nM, RXRa partner concentration 90 nM)
# In short: as §1
Sequence,PBM binding z-score [1],PBM binding z-score [2],PBM binding z-score [3],PBM binding z-score [4],PBM binding z-score [5],PBM binding z-score [6],PBM binding z-score [7],PBM binding z-score [8],PBM binding z-score [9],PBM binding z-score [10],PBM binding z-score [11],PBM binding z-score [12],PBM binding z-score [13],PBM binding z-score [14],PBM binding z-score [15],PBM binding z-score [16],PBM binding z-score [17],PBM binding z-score [18],PBM binding z-score [19],PBM binding z-score [20]
CCGACTGGGGCAAGGTTTCCATAACGCACAGCCA,-0.141,-0.322,-0.44,-0.321,-0.889,0.606,2.28,2.75,0.608,1.97,2.98,3.2,-0.0108,-1.24,0.216,-0.725,-0.351,-0.351,-0.575,0.592
TGGCAAAGTTCAAAGGTAACGTAAGTATCCACAC,7.23,6.17,4.18,4.49,1.25,5.55,6.74,7.1,4.38,6.02,-0.0424,3.1,0.662,1.12,3.45,5.58,4.43,6.87,1.43,5.11
ATCGAAAGGTCGACGAGGTGAGTATCCACCGTTT,3.97,3.28,-0.0498,2.63,0.248,4.28,2.41,3.45,0.781,2.21,0.709,1.86,0.578,0.779,1.21,2.78,0.403,3.19,0.424,3.84
CCAGACAGGTGAAAGGTAACTTAGTCTGGTACGC,0.545,0.539,-0.368,0.935,-0.486,3.31,5.21,5.6,3.58,5.77,2.21,2.75,0.0771,-0.396,0.712,0.936,-0.035,1.59,0.346,1.15
TCTTGTAGATCAAGCAAGTTAAGAAAGCCTGAGT,0.00157,-0.0687,-0.36,-0.0255,-0.715,0.295,-0.623,1.01,2.4,1.72,1.73,0.172,-0.613,-0.0624,-0.466,0.15,0.419,0.014,-0.373,0.115
ATCTCTAGGTAATAAGTTCAGTGAAAGAGAGGAC,0.945,1.09,0.832,0.701,1.15,1.51,1.69,2.39,1.36,2.07,2.07,2.06,1.58,1.43,1.52,1.7,2.13,0.943,1.54,1.83
CGTCCAAGGTCAGGAGGTCAGTGAAAGCGACGTG,6.23,4.55,1.15,3.64,-0.0727,5.43,4.93,5.41,1.89,4.06,2.95,3.93,-0.53,-1.29,5.26,4.65,1.1,6.11,1.5,5.52
CGAACTAGGTCAGAACAGGACAGTGCAGGATGAT,1.66,0.725,-0.124,0.147,-0.225,3.08,5.1,4.39,1.84,3.81,7.46,7.27,0.839,0.368,1.18,0.783,0.225,0.999,0.221,2.96
TAGCCTAGGTCATTCAGGGGCCAGTGTAGAAAGC,4.78,3.98,0.7,3.06,1.08,3.66,1.53,2.43,0.00175,1.14,1.87,2.74,0.0729,-0.141,1.39,2.27,-0.259,3.32,-0.591,3.96
AGAATGAGGTTATTCGTAGATCAGGGAAGAAAGT,2.59,2.61,0.0908,1.87,-0.0255,3.43,1.64,1.83,0.552,1.2,2.54,2.22,0.846,0.521,0.454,1.44,0.494,1.98,0.0936,1.36
CCTCGGAGGACAGAAGGTCATAGCTGTCCGCTTT,2.89,3.44,1.4,2.23,-0.526,3.17,0.58,1.68,-0.379,0.915,0.177,0.772,-1.55,-1.54,2.13,3.22,0.225,3.55,0.138,3.5

# Reference: the supplement of paper PMC6555819
